Results filed as inconclusive are left out. The source made the active and inactive calls.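 The calls were made as follows, unless noted: active = normalized viability below 100% at a tested concentration; inactive = the rest.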
Key:
[1] = growth inhibition of DIPG glioma cells, dose response, cell-based, SU-DIPG-XVII, MIPE5.0, CellTiter-Glo, qHTS (AID 1347060; cut-off not given, nearly all actives have AC50 up to about 26 µM;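 also: cells exposed to compound for 48 hours before viability readout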); conditions: SU-DIPG-XVII viability, CellTiter-Glo ATP luminescence
[2] = growth inhibition of DIPG glioma cells, dose response, cell-based, SU-DIPG-XIII, MIPE4.0, CellTiter-Glo, qHTS (AID 1347061; cut-off not given, nearly all actives have AC50 up to about 37 µM;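 also: cells exposed to compound for 48 hours before readout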); conditions: SU-DIPG-XIII viability, CellTiter-Glo ATP luminescence
[3] = growth inhibition of DIPG glioma cells, dose response, cell-based, JHH-DIPG-1, MIPE4.0, CellTiter-Glo, qHTS (AID 1347062; cut-off not given, nearly all actives have AC50 up to about 27 µM;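 also: cells exposed to compound for two days before readout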); conditions: JHH-DIPG-1 viability, CellTiter-Glo ATP luminescence
[4] = growth inhibition of DIPG glioma cells, dose response, cell-based, SU-DIPG-IV, MIPE4.0, CellTiter-Glo, qHTS (AID 1347063; cut-off not given, nearly all actives have AC50 up to about 30 µM;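 also: compound exposure lasted 48 hours before the viability readout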); conditions: SU-DIPG-IV viability, CellTiter-Glo ATP luminescence
[5] = growth inhibition of DIPG glioma cells, dose response, cell-based, SU-DIPG-XIII, MIPE5.0, CellTiter-Glo, qHTS (AID 1347064; cut-off not given, nearly all actives have AC50 up to about 23 µM;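 also: cells exposed to compound for 48 hours before the viability read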); conditions: SU-DIPG-XIII viability, CellTiter-Glo ATP luminescence
[6] = viability loss in pontine glioma line – cell-based, SU-DIPG-XXV, MIPE5.0, CellTiter-Glo, qHTS, dose response (AID 1347065; cut-off not given, nearly all actives have AC50 up to about 26 µM;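 also: cells exposed to compound for 48 hours before ATP readout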); conditions: CellTiter-Glo ATP luminescence
[7] = SU-DIPG-VI glioma cell viability, MIPE4.0 library, CellTiter-Glo luminescence, qHTS (AID 1347066; cut-off not given, nearly all actives have AC50 up to about 30 µM;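 also: cells exposed to compound for 48 hours before readout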); conditions: CellTiter-Glo ATP luminescence
[8] = JHH-DIPG-1 glioma cell viability, MIPE5.0 library, CellTiter-Glo luminescence, qHTS (AID 1347067; cut-off not given, nearly all actives have AC50 up to about 26 µM;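 also: cells exposed to compound for 48 hours before readout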); conditions: JHH-DIPG-1 glioma viability, CellTiter-Glo ATP luminescence
[9] = SU-DIPG-XXV glioma cell viability, MIPE5.0 library, qHTS (AID 1347068; cut-off not given, nearly all actives have IC50 up to about 30 µM;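 also: cells exposed to compound for 48 hours before viability readout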)
[10] = ovarian cancer cell viability with rucaparib, profiling panel, oncology-focused library, rucaparib conditional (AID 1508598); conditions: patient-derived ovarian cancer cells, CellTiter-Glo viability, 144 h, stronger effect = lower value
[11] = sensitizers of A549 cells to miR-34 induction, primary screen, imaging, A549 dox-inducible miR-34, nuclei and caspase counts (AID 1347080;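 active = compounds whose cell count with miR-34 switched on is under 0.7 times the count with it off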); conditions: A549 miR-34 inducible, Hoechst nuclei count, 48 h
[12] = survival rescue of mitochondrial mutant cells in low glucose, primary screen, MELAS cybrids, Rieske KO mouse fibroblasts, CellTiter-Glo (AID 1508586;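 active = mean z-score across replicates of 1.96 or higher in either the MELAS or the Rieske mutant cell line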;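 also: z relative to plate mean and SD of compound and empty wells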)
[13] = modifiers of HSF1 nuclear foci, imaging, Selleck Cancer Library (AID 1347162; in the data active = plate-normalised HSF1 focus index below about 0.46); conditions: human cells, at 10 µM; SSMD: measured here: HSF1 foci SSMD mean; cell count: measured here: cell number; plate-normalised HSF1 focus index: stronger effect = lower value
[14] = at 0.000305 µM, OCI-C5x cells, with rucaparib 10 µM, 100% = cells with rucaparib alone
[15] = at 0.000305 µM, OCI-C5x cells, without rucaparib
[16] = at 0.000305 µM, OCI-P5x cells, with rucaparib 20 µM, 100% = cells with rucaparib alone
[17] = at 0.000305 µM, OCI-P5x cells, without rucaparib
[18] = at 0.00122 µM, OCI-C5x cells, with rucaparib 10 µM, 100% = cells with rucaparib alone
[19] = at 0.00122 µM, OCI-C5x cells, without rucaparib
[20] = at 0.00122 µM, OCI-P5x cells, with rucaparib 20 µM, 100% = cells with rucaparib alone
[21] = at 0.00122 µM, OCI-P5x cells, without rucaparib
[22] = at 0.00488 µM, OCI-C5x cells, with rucaparib 10 µM, 100% = cells with rucaparib alone
[23] = at 0.00488 µM, OCI-C5x cells, without rucaparib
[24] = at 0.00488 µM, OCI-P5x cells, with rucaparib 20 µM, 100% = cells with rucaparib alone
[25] = at 0.00488 µM, OCI-P5x cells, without rucaparib
[26] = at 0.0195 µM, OCI-C5x cells, with rucaparib 10 µM, 100% = cells with rucaparib alone
[27] = stronger effect = lower value, cell number ratio, induced over uninduced
[28] = measured here: relative caspase fold change +Dox/-Dox
[29] = measured here: total cells with miR-34 induction, stronger effect = lower value
[30] = measured here: total cells without miR-34 induction
[31] = MELAS cybrid survival, CellTiter-Glo 48 h, stronger effect = higher value
[32] = Rieske KO mouse fibroblast survival, CellTiter-Glo 72 h

Cc1nc(Nc2n[nH]c3c2CN(C(=O)N[C@H](CN(C)C)c2ccccc2)C3(C)C)c2sccc2n1
active: AC50 [1] 3.72 µM | AC50 [2] 10.5 µM | AC50 [3] 2.09 µM | AC50 [4] 2.96 µM | AC50 [5] 1.18 µM | AC50 [6] 2.09 µM | AC50 [7] 8.33 µM | AC50 [8] 2.95 µM | IC50 [9] 4.17 µM | viability [10, 24] 85.5% | viability [10, 25] 84.6% | viability ([10]; at 0.0195 µM, OCI-C5x cells, without rucaparib) 66.6% | viability ([10]; at 0.0195 µM, OCI-P5x cells, with rucaparib 20 µM, 100% = cells with rucaparib alone) 68.4% | viability ([10]; at 0.0195 µM, OCI-P5x cells, without rucaparib) 66.2% | viability ([10]; at 0.0781 µM, OCI-C5x cells, with rucaparib 10 µM, 100% = cells with rucaparib alone) 90.6% | viability ([10]; at 0.0781 µM, OCI-C5x cells, without rucaparib) 73.2% | viability ([10]; at 0.0781 µM, OCI-P5x cells, with rucaparib 20 µM, 100% = cells with rucaparib alone) 59.9% | viability ([10]; at 0.0781 µM, OCI-P5x cells, without rucaparib) 60.2% | viability ([10]; at 0.313 µM, OCI-C5x cells, without rucaparib) 88% | viability ([10]; at 0.313 µM, OCI-P5x cells, with rucaparib 20 µM, 100% = cells with rucaparib alone) 44.2% | viability ([10]; at 0.313 µM, OCI-P5x cells, without rucaparib) 48.5% | viability ([10]; at 1.25 µM, OCI-C5x cells, with rucaparib 10 µM, 100% = cells with rucaparib alone) 85.2% | viability ([10]; at 1.25 µM, OCI-C5x cells, without rucaparib) 95.2% | viability ([10]; at 1.25 µM, OCI-P5x cells, with rucaparib 20 µM, 100% = cells with rucaparib alone) 24.7% | viability ([10]; at 1.25 µM, OCI-P5x cells, without rucaparib) 39.9% | viability ([10]; at 5 µM, OCI-C5x cells, with rucaparib 10 µM, 100% = cells with rucaparib alone) 8.03% | viability ([10]; at 5 µM, OCI-C5x cells, without rucaparib) 10.2% | viability ([10]; at 5 µM, OCI-P5x cells, with rucaparib 20 µM, 100% = cells with rucaparib alone) 8.49% | viability ([10]; at 5 µM, OCI-P5x cells, without rucaparib) 4.16%
inactive: viability [10, 14] 107% | viability [10, 15] 125% | viability [10, 16] 108% | viability [10, 17] 104% | viability [10, 18] 112% | viability [10, 19] 126% | viability [10, 20] 102% | viability [10, 21] 108% | viability [10, 22] 106% | viability [10, 23] 106% | viability [10, 26] 107% | viability ([10]; at 0.313 µM, OCI-C5x cells, with rucaparib 10 µM, 100% = cells with rucaparib alone) 101%

CCCNC(=O)[C@H]1O[C@@H]1C(=O)N[C@H](C(=O)N1CCC[C@H]1C(=O)OC)C(C)CC (some centres not stated)
4190: cell count [11, 29]
1.21: fold change [11, 28]
inactive: fold change [11, 27] 0.991
4230: cell count [11, 30]
active: AC50 [1] 16.6 µM | AC50 [2] 16.6 µM | AC50 [3] 16.6 µM | AC50 [4] 16.6 µM | AC50 [5] 11.8 µM | AC50 [6] 13.2 µM | AC50 [7] 10.5 µM | AC50 [8] 11.8 µM

CC(C)c1cc(C(=O)N2Cc3ccc(CN4CCN(C)CC4)cc3C2)c(O)cc1O
active: AC50 [1] 0.468 µM | AC50 [2] 1.18 µM | AC50 [3] 0.296 µM | AC50 [4] 0.526 µM | AC50 [5] 0.742 µM | AC50 [6] 0.525 µM | AC50 [8] 0.661 µM | IC50 [9] 1.48 µM | z-score [12, 31] 2.68
-0.499: z-score [12, 32]
1780: cell count [11, 29]
inactive: fold change [11, 27] 0.888
2010: cell count [11, 30]
0.921: fold change [11, 28]

Nc1ccc(C(=O)Nc2cccc(-c3nc(N4CCOCC4)c4oc5ncccc5c4n3)c2)cn1
-2.85: z-score [12, 32]
2410: cell count [11, 29]
0.903: fold change [11, 28]
active: AC50 [1] 4.68 µM | AC50 [2] 18.7 µM | AC50 [3] 16.6 µM | AC50 [4] 16.6 µM | AC50 [5] 8.33 µM | AC50 [6] 2.09 µM | AC50 [7] 11.8 µM | AC50 [8] 8.33 µM | z-score [12, 31] 3.1 | viability [10, 16] 83.5% | viability [10, 17] 86.3% | viability [10, 20] 68.8% | viability [10, 21] 85.2% | viability [10, 24] 71.1% | viability [10, 25] 81%
6980: cell count [13]
inactive: fold change [11, 27] 1.02 | plate-normalised HSF1 focus index [13] 0.989 | viability [10, 14] 106% | viability [10, 15] 111% | viability [10, 18] 106% | viability [10, 19] 107% | viability [10, 22] 105% | viability [10, 23] 108% | viability [10, 26] 115%
-0.394: SSMD [13]
2370: cell count [11, 30]
